# Active and inactive are the calls of the source.
# Tests used:
# Albumin (Bos taurus) = Albumin (Bos taurus) (UniProt P02769); test: bovine serum albumin binders on microarray, profiling panel, artefact control for SMM control protein annotation, biochemical, small-molecule microarray, Alexa647 label, 635/667 nm fluorescence (AID 1118); details: BSA-A647 binding, fluorescence 635 nm, higher = more signal;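 note: score merges 667 nm emission intensity and signal-to-noise per printed compound spot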
# [1] = small-molecule microarray binders of probe aXIP, primary screen, biochemical, NeuroSMM set, 635/667 nm fluorescence (AID 1119); details: higher = more signal, called active from +8 up or from −8 down;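 note: probe is the protein aXip251-270 applied at 1 µg/mL to compound-printed slides; binding of probe to printed compounds measured as 667 nm fluorescence plus signal to noise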
# [2] = small-molecule binders of probe aNOTCH3, primary screen, biochemical, small-molecule microarray, 635/667 nm fluorescence (AID 1120); details: higher = more signal;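 note: probe is a biotin-tagged antibody raised against NOTCH3 rather than NOTCH3 protein; score merges spot fluorescence near 667 nm with spot signal to noise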
# [3] = small-molecule binders of probe aNOTCH2, primary screen, biochemical, small-molecule microarray, 635/667 nm fluorescence (AID 1121); details: higher = more signal;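 note: score merges feature fluorescence read at 667 nm with its signal to noise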
# [4] = molecular target: Carbonic anhydrase 2 (Homo sapiens) (UniProt P00918); test: CAII small-molecule binders, profiling panel, biochemical, small-molecule microarray, Alexa647-labelled CAII (AID 1122); details: CAII-A647 binding fluorescence, higher = more signal
# [5] = COS7 lysate on small-molecule microarray, probe aHis, 635 nm (AID 1123); details: COS7 cell lysate, fluorescence, higher = more signal;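 note: z-score combines 667nm fluorescence intensity with signal-to-noise per printed compound spot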
# [6] = compound binding in COS7 lysate, probe aLAP1, primary screen, cell lysate, small-molecule microarray (AID 1124); details: probe aLAP1, fluorescence, higher = more signal;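 note: lysate comes from COS7 cells expressing LAP1 and is applied at 0.3 µg/mL; score merges spot fluorescence near 667 nm with signal-to-noise over triplicate slides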
# Sam68 (KHDRBS1) = test: Sam68 small-molecule binders, primary screen, biochemical, small-molecule microarray, 635 nm fluorescence (AID 1125); details: small-molecule microarray binding, higher = more signal;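 note: score merges 667 nm channel intensity with signal to noise over triplicate slides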
# [7] = tested on: Chordin-like protein 2 (CHRDL2); test: CHRDL2 small-molecule binders, primary screen, biochemical, small-molecule microarray, 635 nm fluorescence (AID 1126); details: small-molecule microarray binding, fluorescence 635 nm; higher = more signal;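 note: printed compound slides probed with Chrdl2 protein at 4 µg/mL for 1 h at 4 C; score merges 667 nm emission intensity with signal to noise over three replicate slides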
# [8] = molecular target: Concanavalin-A (Canavalia ensiformis) (UniProt P02866); test: ConA small-molecule binders, primary screen, artefact control for SMM control protein annotation, biochemical, small-molecule microarray, Alexa647 label, 635 nm (AID 1127); details: ConA-A647 binding fluorescence, higher = more signal;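 note: z combines 667 nm emission intensity with signal-to-noise across three replicate slides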
# Concanavalin-A (Canavalia ensiformis), sequence (P02866 whole entry, looked up): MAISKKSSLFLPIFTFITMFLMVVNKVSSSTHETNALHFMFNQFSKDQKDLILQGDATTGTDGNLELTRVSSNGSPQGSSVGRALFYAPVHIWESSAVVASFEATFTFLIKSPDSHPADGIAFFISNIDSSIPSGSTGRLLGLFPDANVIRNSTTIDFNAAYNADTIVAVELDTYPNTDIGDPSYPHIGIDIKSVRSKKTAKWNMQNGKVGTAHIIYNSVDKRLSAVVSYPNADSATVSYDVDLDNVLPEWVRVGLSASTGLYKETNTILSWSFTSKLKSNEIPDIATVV
# Albumin (Bos taurus), sequence (P02769 whole entry, looked up): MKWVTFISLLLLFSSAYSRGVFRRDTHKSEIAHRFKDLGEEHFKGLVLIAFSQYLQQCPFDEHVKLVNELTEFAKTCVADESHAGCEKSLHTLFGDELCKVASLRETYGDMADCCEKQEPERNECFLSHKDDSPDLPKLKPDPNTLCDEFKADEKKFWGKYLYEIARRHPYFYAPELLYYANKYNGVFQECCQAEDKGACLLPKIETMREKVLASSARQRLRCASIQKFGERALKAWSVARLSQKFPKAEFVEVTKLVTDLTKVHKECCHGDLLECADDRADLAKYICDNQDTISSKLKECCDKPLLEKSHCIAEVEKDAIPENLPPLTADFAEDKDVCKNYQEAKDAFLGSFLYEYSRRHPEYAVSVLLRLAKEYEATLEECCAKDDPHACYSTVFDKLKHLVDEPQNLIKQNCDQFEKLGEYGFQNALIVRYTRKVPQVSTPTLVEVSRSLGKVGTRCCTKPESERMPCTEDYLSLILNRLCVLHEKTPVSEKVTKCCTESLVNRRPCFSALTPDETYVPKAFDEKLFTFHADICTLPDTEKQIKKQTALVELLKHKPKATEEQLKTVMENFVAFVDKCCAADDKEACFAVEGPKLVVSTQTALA
Structure (SMILES),composite z-score (Albumin (Bos taurus)),composite Z-score [1],composite z-score [2],composite z-score [3],composite z-score [4],composite z-score [5],composite z-score [6],composite z-score (Sam68 (KHDRBS1)),composite z-score [7],composite z-score [8]
Cc1ccccc1C(O)C1C=CC2C(=O)N(Cc3ccccc3)C(=O)C2N1n1cnnc1 (stereo not given),0.756,0.358 (inactive),0.159,-0.137,0.71,0.774,-0.0065,1.01,-0.317,0.71
CO[C@H]1O[C@H](CO)[C@@H](OC(=O)Nc2cccc(F)c2)[C@H](OC(=O)Nc2ccc3c(c2)OCO3)[C@H]1OC(=O)Nc1ccc2c(c1)OCO2,0.445,0.859 (inactive),0.0225,-0.0508,0.728,2.23,0.315,1.3,0.163,0.731
COCC(=C=CC[C@@H](O)c1ccccc1OCCO)C[C@@H](O)COCc1ccccc1,0.521,0.418 (inactive),0.779,0.365,0.73,2.22,1.04,1.04,-0.463,0.244
C[C@]12C(=O)N(CCCO)[C@@H]3C(=O)N(c4ccc(Cl)cc4)CC=CC31O[C@@H]1/C=C\CCCOC(=O)C12 (stereo not given in full),0.309,0.264 (inactive),-0.305,-0.118,0.883,1.46,0.492,0.518,-1.38,-0.743
CC(C)NC(=O)[C@@H]1c2ccccc2C(=O)N(Cc2cc(C(F)(F)F)cc(C(F)(F)F)c2)[C@H]1c1ccc(CO)cc1,0.52,1.21 (inactive),-0.0931,-0.0052,0.298,2.38,0.706,1.3,0.0933,1.09
COc1cc(NN2C(C(O)c3ccc(I)cc3)C=CC3C(=O)N(C)C(=O)C32)cc(OC)c1OC (stereo not given),-0.166,0.466 (inactive),0.163,0.0586,0.783,1.63,0.189,0.144,-0.946,0.0133
CCCC=C(CCC)[C@@H](NS(=O)(=O)CC)c1ccccc1,0.929,-0.112 (inactive),0.096,-0.0194,0.532,1.68,0.177,1.29,-0.462,1.04
O=[N+]([O-])c1ccc(C[n+]2ccc(-c3ccc(CO)cc3)cc2)o1,0.904,0.289 (inactive),-0.0043,-0.0485,0.885,1.13,1.2,0.649,0.768,0.648
COc1cc(C(O)C2C=CC3C(=O)N(C)C(=O)C3N2NC(=O)OC(C)(C)C)cc(OC)c1OC (stereo not given),1.03,0.523 (inactive),0.576,0.46,0.682,2.63,0.954,1.26,-0.217,0.92
CC(C)C(CO)N1C(=O)[C@@H]2[C@H]3C(=O)OCC=C[C@H]3OC23C=CCN(Cn2nnc4ccccc42)C(=O)[C@@H]13 (stereo not given in full),-1.25,-0.274 (inactive),-0.226,-0.204,0.931,-0.0704,-0.215,-0.821,-1.73,-1.34
COCCOC(=O)N1C(=O)[C@@]2(c3cc(C#CC4(O)CCCCCC4)ccc31)[C@H](C(=O)N1CCN(c3ncccn3)CC1)[C@H]1C(=O)O[C@H](c3ccccc3)[C@H](c3ccccc3)N1[C@@H]2c1ccc(O)cc1,0.886,0.528 (inactive),-0.0006,-0.0795,0.35,1.12,0.73,1.22,-0.35,1.11
CCOC(=O)C1=CC[C@@H](c2ccccc2)N(S(=O)(=O)c2ccc(C)cc2)[C@H]1C=C(C)C,0.856,0.325 (inactive),0.31,-0.0209,0.491,2.14,0.149,1.3,0.542,0.947
CN(C)CCCNC(=O)[C@@]1(Cc2ccccc2I)c2ccccc2C(=O)N(Cc2ccccc2Cl)[C@H]1c1ccc(CO)cc1,0.827,-0.175 (inactive),0.175,0.2,0.522,1.44,0.507,-0.035,-1.09,1.09
CCN(CC)c1ccc(N2CC=CC34O[C@@H]5/C=C\CCCOC(=O)C5[C@H]3C(=O)N(CCCCCCO)[C@@H]4C2=O)cc1 (stereo not given in full),0.248,0.703 (inactive),-0.194,-0.145,0.898,0.846,0.613,-0.32,-2.28,-0.642
CN(C)C(=O)[C@@]1(CCC(=O)OC(C)(C)C)COC(c2ccc(OCCCO)cc2)=N1,0.655,0.142 (inactive),-0.119,-0.0508,0.841,3.29,0.723,0.502,-1.46,0.673
CCOc1cc(C(O)C2C=CC3C(=O)NC(=O)C3N2Nc2ccccn2)ccc1O (stereo not given),0.409,0.057 (inactive),-0.0663,0.0065,0.121,-0.086,0.241,-0.352,0.143,0.0306
COc1ccc([Si](C)(C)[C@@H]2[C@@H](CCO)O[C@]3(C(=O)N(Cc4ccc(N5C(=O)c6ccccc6Oc6ccccc65)cc4)c4ccccc43)[C@H]2C)cc1,0.0104,0.441 (inactive),-0.0984,-0.106,-0.104,0.232,-0.398,-0.345,-0.968,0.187
CCCC=C(CCC)[C@@H](NS(=O)(=O)c1cccc2cccnc12)c1ccc(C(=O)OC)cc1,-0.207,0.242 (inactive),2.12,1.16,0.771,0.313,0.392,0.287,0.599,0.782
C=CCNC(=O)[C@@H]1[C@H]2C(=O)O[C@H](c3ccccc3)[C@H](c3ccccc3)N2[C@H](c2ccc(O)cc2)[C@@]12C(=O)Nc1ccc(C#CCCO)cc12,0.803,-0.588 (inactive),-0.186,-0.149,0.761,1.55,0.71,0.277,-1.31,0.0196
C=C(C)[C@@H]1CC=C(C(O)C2C=CC3C(=O)N(C4CCCCC4)C(=O)C3N2Nc2ccc(OC)cc2)CC1 (stereo not given in full),0.902,0.494 (inactive),0.323,-0.141,0.59,2.54,0.273,1.29,0.0811,1.09
C[N+](C)(C)CCCCCCNC(=O)[C@@H]1C[C@@H]2C(=O)NCC(=O)N2[C@@H]1c1ccc(O)cc1,-0.356,0.607 (inactive),0.0636,-0.174,0.618,1.69,0.393,1.06,1.3,0.788
C[N+](C)(C)CCCCCCNC(=O)[C@H]1C[C@H]2C(=O)N3CCC[C@H]3C(=O)N2[C@H]1c1cccc(OCCO)c1,-0.564,0.491 (inactive),0.398,-0.0135,0.662,1.73,0.787,0.976,1.03,1.15
COC(=O)[C@@]1(Cc2ccc(OC)cc2)[C@H]2c3cc(C(=O)N(C)C)n(CCF)c3C[C@H]2CN1C(=O)c1ccccc1,1.01,1.22 (inactive),0.292,-0.0015,0.793,2.96,0.721,1.32,-0.499,1.21
COC(=O)[C@@]1(Cc2ccc(OC)cc2)[C@H]2c3cc(C(=O)N(C)C)n(Cc4cc(F)c(F)c(F)c4)c3C[C@H]2CN1C(=O)c1ccccc1,0.895,-0.37 (inactive),0.578,0.212,0.767,2.73,0.331,1.11,-0.0554,1.13
CC[C@@H]1[C@@H]2C3C(=O)N(CC)C(=O)C3CC(=O)[C@@H]2[C@H](c2ccc(C)cc2)N1S(=O)(=O)c1ccc(C)cc1 (stereo not given in full),0.701,-0.304 (inactive),0.0077,0.131,0.749,2.61,1.64,1.34,-0.337,0.876
COc1ccc([Si](C)(C)[C@@H]2[C@@H](CC(=O)N3Cc4ccccc4C[C@H]3CO)O[C@]3(C(=O)N(Cc4cccc(N5CCCCC5=O)c4)c4ccccc43)[C@H]2C)cc1,-0.565,0.436 (inactive),0.0425,-0.133,-0.0599,0.977,0.426,1.29,1.28,1.13
Cc1ccc(S[C@]2(C(=O)O)CC(=O)N(C3CCCCC3)[C@@H]2c2ccc(CO)cc2)cc1,0.242,0.842 (inactive),-0.398,0.0394,0.714,1.29,0.975,1.31,-0.134,1.16

# Reference: PubChem BioAssay
